Most compounds without a hit are left out; they make up all but 15% or so of the library.
ALOX12 inh – Primary qHTS assay for inhibitors of human arachidonate 12S-lipoxygenase (ALOX12): Round 2 | Polyunsaturated fatty acid lipoxygenase ALOX12 (Homo sapiens), P18054 | purified 12hLO, xylenol orange hydroperoxide absorbance | Potency, µM (highest dose often 108 µM), for inactives: at the highest dose activity change, negative = inhibition, hits mostly inhibitors | actives 1.1% (n = 580,000) | AID 1671190, 2021
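Purified human 12hLO (150 nM final) in 25 mM Hepes, 0.01% Triton X-100, pH 7.0 was preincubated 15 min at room temperature with compound. Then 40 uM arachidonic acid was added, 30 min. Hydroperoxide was read by Fe-XO absorbance ratio 573/405 nm.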
RORgamma inh – qHTS for inhibitors of ROR gamma transcriptional activity. Nuclear receptor ROR-gamma (Mus musculus), P51450. Drosophila S2 Gal4-RORgamma UAS-luciferase reporter, 20 h. Potency, µM (top dose mostly 53.6 µM), inactives show at the top dose activity change, negative = inhibition, usual class: inhibitors. AID 2551, 2010. actives 5.4% (n = 310,000); note: nearly all actives have a fitted effect of over 60% in size
Target sequence (P51450 whole entry, looked up, the tested form may be a part): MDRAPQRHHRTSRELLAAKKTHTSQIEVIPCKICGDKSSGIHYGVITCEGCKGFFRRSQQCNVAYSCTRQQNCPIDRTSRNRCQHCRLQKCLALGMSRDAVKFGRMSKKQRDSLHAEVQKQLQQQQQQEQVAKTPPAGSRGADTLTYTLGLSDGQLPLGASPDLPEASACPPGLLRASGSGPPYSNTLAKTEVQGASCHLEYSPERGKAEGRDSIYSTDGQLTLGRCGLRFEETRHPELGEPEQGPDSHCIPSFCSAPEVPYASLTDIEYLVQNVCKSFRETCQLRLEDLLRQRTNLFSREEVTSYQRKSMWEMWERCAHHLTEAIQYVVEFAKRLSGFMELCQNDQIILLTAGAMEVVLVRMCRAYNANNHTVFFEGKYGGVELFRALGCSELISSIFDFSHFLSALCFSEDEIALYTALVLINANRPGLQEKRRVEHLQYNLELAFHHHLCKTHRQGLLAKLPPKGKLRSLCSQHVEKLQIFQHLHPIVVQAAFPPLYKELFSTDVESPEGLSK
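Drosophila Schneider cells stably carrying a metallothionein-driven Gal4 DBD–ROR gamma fusion and a UAS-Photinus luciferase reporter were exposed to compound for 1 hr, then induced with copper sulfate (700 uM final) for 20 hr at ambient temperature before luminescence reading.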
Gal4-VP16 FLuc – VP16 counterscreen qHTS for inhibitors of ROR gamma transcriptional activity; Drosophila S2 Gal4-VP16 UAS-luciferase, luminescence, 20 h; Potency, µM (doses to about 53.6 µM), for inactives: top-dose activity, negative = inhibition, hits mostly inhibitors; actives 3.5% (n = 310,000); AID 2546, 2010;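 note: Gal4-VP16 expression switched on by copper sulfate through the metallothionein promoter; nearly all actives have a fitted effect of over 50% in size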
DT40 TDP1 no CPT – qHTS for Inhibitors of human tyrosyl-DNA phosphodiesterase 1 (TDP1): qHTS in cells in absence of CPT; DT40 Tdp1-/- hTDP1 cells, no CPT, ATP luminescence, 48 h; Potency, µM (top dose mostly 46.2 µM), for the others: top-dose activity change, negative = growth inhibition, actives largely listed as inhibitors; actives 15% (n = 420,000); AID 686978, 2013; note: nearly all actives have a fitted effect of over 55% in size
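Chicken DT40 Tdp1-/- cells stably complemented with human TDP1 were seeded at 400 cells/well with DMSO in place of 20 nM camptothecin. After compound pinning, cells grew at least 48 hr at 37 °C; viability read by CellTiter-Glo luminescence.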
ELG1 repair inh – qHTS screen for small molecules that inhibit ELG1-dependent DNA repair in human embryonic kidney (HEK293T) cells expressing luciferase-tagged ELG1; Potency, µM (top dose mostly 46.1 µM), without a hit: top-dose activity change, negative = inhibition, actives largely listed as inhibitors; actives 2.3% (n = 330,000); HEK293T ELG1-luciferase reporter, luminescence, 16 h; DNA damage induced by 5-fluorouridine; note: nearly all actives have a fitted effect of over 55% in size
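Step one: seed 2,000 cells per well. Step two: pin-transfer compound or DMSO alongside 5-fluorouridine. Step three: incubate 16 hr, 37 °C, 5% CO2. Step four: add ONE-Glo, wait 30 min, read luminescence.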
TDP1 cell CPT – qHTS for Inhibitors of human tyrosyl-DNA phosphodiesterase 1 (TDP1): qHTS in cells in presence of CPT; AID 686979, 2013; actives 12% (n = 420,000); chicken DT40 Tdp1-/-;hTDP1 cells + 20 nM CPT, ATP luminescence, 48 h; Potency, µM (doses to about 46.2 µM), for the others: top-dose activity change, negative = growth inhibition, hits mostly inhibitors; note: nearly all actives have a fitted effect of over 55% in size
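Chicken DT40 Tdp1-/- cells stably complemented with human TDP1 were seeded at 400 cells/well in medium containing 20 nM camptothecin, exposed to pin-transferred compounds, and grown at 37 °C for at least 48 hr. Viability was read as ATP luminescence.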
Active calls of the source: *; ? = inconclusive; · = no result shown; [ ] = another dose, or the depositor's remark. Calls come from the whole dose curve; as a rule, active = well fitted curve in the direction sought with a large enough effect; inconclusive = small, poorly fitted or top-dose-only effect, or another doubt; inactive = no such curve, though single readings can be large; an effect the other way counts as inactive or inconclusive. % is set by controls: 0 for no effect and ±100 for the full control effect; potency is the fitted concentration of half-maximal effect.

SMILES	ALOX12 inh	RORgamma inh	Gal4-VP16 FLuc	DT40 TDP1 no CPT	ELG1 repair inh	TDP1 cell CPT
COC(=O)[C@]12CCCCC=C1N(Cc1cccc3ccccc13)C(=O)[C@H](CC(=O)NCc1ccc(C)o1)C2	-39.4%	·	·	20.6µM*	·	?
CN(C)NC(=S)Nc1ccc([N+](=O)[O-])cc1	-6.9%	·	·	·	·	·
CCc1ccc(NC(=O)c2ccc(F)c(S(=O)(=O)NCc3ccc(Cl)c(Cl)c3)c2)cc1	-20.1%	·	·	?	·	?
Cc1noc([C@H]2CCN(C(=O)Cc3c[nH]c4ccccc34)C[C@H]2NC(=O)C2CC2)n1	10.1%	·	·	·	·	·
O=S(=O)(c1ccc(F)cc1)N1CCC(Oc2ccc(-c3noc(C4CC4)n3)cc2)C1 (stereo not drawn)	-6.8%	·	·	·	·	·
O=C(NCCS(=O)(=O)N1CCN(c2ccccc2F)CC1)c1ccccc1Br	-2.8%	·	·	·	·	·
CCc1nc2c(NC(=O)NCCc3ccccc3)cccn2n1	24.3%	·	·	·	·	·
NC(=S)N/N=C/c1ccc(C23CC4CC(CC(C4)C2)C3)cc1	·	0.447µM*	2.82µM*	3.66µM*	4.7%	9.2µM*
COc1ccc(C2=Nn3c(nnc3-c3ccccc3OC)SC2)cc1OC	-21.7%	0.0%	-15.6%	0.0058µM*	-10.0%	0.0052µM*
CCC(C)Sc1ccc([C@@H]2[C@H]3C(=O)N(CC)C(=O)[C@H]3[C@]3(C(=O)OC)CCCCN23)cc1 (stereo partly drawn)	?	·	·	16.4µM*	-26.9%	?
O=C1CCN(C(=O)C2CCN(C(=O)C3(c4ccccc4)CC3)CC2)CCCCCCN1	14.8%	·	·	·	·	·
Cc1nn(-c2ccccc2)c(C)c1C(=O)OCC(=O)NC12CC3CC(CC(C3)C1)C2	?	40.0%	-3.7%	23.1µM*	20.6µM*	?
CCOc1ccccc1CN1CCN(Cc2cc(=O)c3ccccc3[nH]2)CC1CCO (stereo not drawn)	12.3%	1.2%	4.3%	?	-18.5%	?
Cc1cccnc1C1=NOC(Cc2ccccc2)C(=O)N1CCOc1ccc(F)cc1 (stereo not drawn)	15.8%	·	·	23.1µM*	·	16.4µM*
CCn1c2c(c(=O)n3ncc(C(=O)Nc4cccc(Cl)c4C)c13)CN(Cc1ccc(OC)cc1)CC2	?	·	·	?	·	20.6µM*
N#C/C(=C\c1cn(-c2ccccc2)nc1-c1cccs1)S(=O)(=O)c1ccccc1	-0.6%	·	·	·	·	·
Cc1ccc(Cl)cc1NC(=O)c1ccccc1OCC(=O)N1CCOCC1	0.0%	19.3%	2.5%	1.5%	?	?
CCC1CCCCN1S(=O)(=O)c1ccc(C(=O)Nc2nnc(C3CC3)o2)cc1 (stereo not drawn)	0.0%	0.316µM*	0.316µM*	?	?	?
O=C1CNC(=S)N1Cc1ccc(Cl)cc1	2.5%	-0.6%	5.5%	-2.8%	-4.4%	-18.1%
O=C(NCC(=O)N1CCN(C(c2ccccc2)c2ccccc2)CC1)c1ccccc1F	-12.2%	-21.0%	-25.1%	29.1µM*	?	?
Cc1ccc(CN2C(=O)N(c3ccc(C)c(Cl)c3)S(=O)(=O)c3ccccc32)cc1	-12.3%	·	·	?	·	?
C=CCn1c(SCC(=O)c2cccs2)nc2sc(CC)cc2c1=O	0.6%	-15.9%	?	16.4µM*	20.6µM*	14.6µM*
CCOc1cc(CNC(=O)c2cc(-c3ccc(Cl)s3)nc3ccccc23)ccc1OC	-29.0%	·	·	?	·	?
Brc1ccc([C@H]2C=C[C@H]3CCCN4CC[C@H]2[C@@H]3[C@]42CO2)cc1	?	·	·	11.6µM*	·	18.4µM*
O=C(COc1ccc(Cl)cc1Cl)Nc1nnc(C2=COCCO2)o1	-11.7%	3.16µM*	4.47µM*	-1.2%	?	-3.9%
SMILES	ALOX12 inh	RORgamma inh	Gal4-VP16 FLuc	DT40 TDP1 no CPT	ELG1 repair inh	TDP1 cell CPT
O=C(/C=C/c1ccccc1)Nc1nnc(-c2ccco2)o1	75.2%	2.24µM*	5.01µM*	?	-3.6%	?
CCn1c2c(c(=O)[nH]c1=O)C(c1ccccc1)C1=C(CC(C)(C)CC1=O)N2 (stereo not drawn)	54.1%	·	·	·	·	·
COc1ccc(NS(=O)(=O)c2ccc(-n3cnnn3)cc2)cc1OC	-6.6%	-5.1%	10µM*	9.2µM*	-17.6%	16.4µM*
Cc1ccc(C(C(=O)NCc2ccco2)N(Cc2ccco2)C(=O)CNC(=O)c2ccco2)cc1 (stereo not drawn)	?	33.1%	0.1%	-22.7%	-9.9%	-14.7%
COc1cccc(C(=O)N2[C@@H]3CC[C@H]2CC(NC(=O)c2cnc(C)cn2)C3)c1C (stereo partly drawn)	3.9%	·	·	·	·	·
CO[C@H]1[C@H](NC(=O)Cc2ccc3c(c2)OCO3)c2ccccc2C12CCNCC2	9.8%	·	·	·	·	·
O=C1c2ccccc2C(Nc2ccc3c(c2)OCCO3)N1c1ccc(Cl)cn1 (stereo not drawn)	413.7%	39.9%	17.9%	16.4µM*	21.4%	?
Cc1cccc(C)c1NC(=O)C(=O)NCC1CCCN1S(=O)(=O)c1cccs1 (stereo not drawn)	-3.8%	·	·	11.6µM*	?	?
O=C(CCc1nc(CSc2n[nH]c(-c3ccccc3)n2)no1)Nc1ccc2ccccc2c1	4.0%	·	·	·	·	·
CCn1c2ccccc2c2cc(NC(=O)c3cc(OC)c(OC)c(OC)c3)ccc21	2.8%[57.4 µM]	-0.6%	-12.5%	1.3µM*	-19.5%	1.3µM*
Cc1cccc(C(=O)NC2CC3CCCC(C2)N3S(=O)(=O)c2ccccc2)c1 (stereo not drawn)	-10.3%	-0.5%	2.3%	18.4µM*	23.1µM*	13µM*
CCCCCCSc1ccc([C@@H]2[C@H]3C(=O)N(C)C(=O)[C@H]3[C@]3(C(=O)OC)CCCCN23)cc1	?	·	·	?	-12.9%	?
COc1cc(OC)nc(Oc2ccccc2C(=O)Oc2ccc(C)cc2)n1	8.7%[57.4 µM]	-13.5%	-2.2%	-9.9%	-1.8%	-12.4%
O=C(Nc1ccccc1Cl)c1cnc(N2CCOCC2)c2ccccc12	-0.7%	·	·	·	·	·
CCCN(CC1CCOC1)C(=O)c1cccc(Cl)c1 (stereo not drawn)	18.0%	·	·	·	·	·
COc1ccccc1Nc1c2c(nc3ccc(NC(=O)c4ccccc4F)cc13)CCCC2	-3.6%	·	·	16.4µM*	·	5.17µM*
COc1ccccc1CCN1CCC(CN(C)C(=O)CCc2ccccc2Cl)CC1	8.0%	·	·	·	·	·
